High-throughput results (PubChem BioAssay)
WRN helicase inh-1 – inhibitors of human WRN helicase; WRN helicase unwinding, fluorescent forked duplex, kinetic; Q14191; Potency, µM (highest dose often 114 µM), actives largely listed as inhibitors; 360,000 tested, 0.46% active; further: nearly all actives have a fitted effect of over 55% in size
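WRN at 20 nM final preincubated with compound 15 min at room temperature; reaction started with 100 nM fluorophore/quencher forked duplex oligonucleotide and 2 mM ATP final. Unwinding followed kinetically by red fluorescence (ex 525, em 598 nm).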
Pol beta inh – DNA polymerase beta (human) inhibition. Pol beta primer extension/strand displacement, fluorescence kinetic. Potency, µM (top dose mostly 114 µM), most hits filed as inhibitors. 340,000 tested, 1.3% active
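Enzyme-only controls used 10 nM Pol beta; buffer lacking enzyme served as negative control. Compound preincubated 15 min, then 50 nM substrate added; 0 and 10 min reads at room temperature.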
Pol iota inh – blocks human DNA polymerase iota activity; Q9UNA4; Potency, µM (highest dose often 115 µM), hits mostly inhibitors; AID 588590; 390,000 tested, 1% active; Pol iota fluorescent replication assay, 10 min
Target sequence (Q9UNA4 whole entry, looked up): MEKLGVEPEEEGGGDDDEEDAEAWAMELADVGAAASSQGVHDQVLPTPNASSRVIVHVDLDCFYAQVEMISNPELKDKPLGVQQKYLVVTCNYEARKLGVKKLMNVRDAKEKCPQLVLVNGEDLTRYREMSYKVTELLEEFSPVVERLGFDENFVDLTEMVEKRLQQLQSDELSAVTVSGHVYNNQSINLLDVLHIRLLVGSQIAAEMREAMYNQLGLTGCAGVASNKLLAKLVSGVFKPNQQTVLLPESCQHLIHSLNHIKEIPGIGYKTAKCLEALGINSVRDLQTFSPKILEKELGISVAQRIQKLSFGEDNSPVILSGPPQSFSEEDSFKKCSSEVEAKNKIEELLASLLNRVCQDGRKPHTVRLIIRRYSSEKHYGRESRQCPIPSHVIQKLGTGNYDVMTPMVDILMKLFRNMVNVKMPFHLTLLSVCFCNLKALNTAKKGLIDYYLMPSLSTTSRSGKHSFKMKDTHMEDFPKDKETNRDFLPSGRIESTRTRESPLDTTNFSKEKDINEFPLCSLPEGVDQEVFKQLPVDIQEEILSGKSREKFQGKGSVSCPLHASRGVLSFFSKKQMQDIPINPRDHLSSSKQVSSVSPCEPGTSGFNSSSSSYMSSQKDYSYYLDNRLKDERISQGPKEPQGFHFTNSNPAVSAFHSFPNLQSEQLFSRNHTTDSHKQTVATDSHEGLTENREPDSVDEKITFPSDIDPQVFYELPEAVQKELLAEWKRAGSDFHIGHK
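Fluorescent replication assay read twice, at 0 min and 10 min after adding 50 nM (final) substrate. Enzyme (10 nM) and compounds were first incubated 15 min at room temperature; enzyme-free buffer wells were negative controls.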
Pol kappa inh-1 – DNA polymerase kappa (human) inhibition | Potency, µM (series often up to 107 µM), hits mostly inhibitors | 400,000 tested, 0.53% active | purified Pol kappa, fluorescent DNA synthesis assay, 10 min | Q9UBT6 | AID 588579
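10 nM Pol kappa was preincubated with compounds for 15 min at room temperature. Reaction started with 50 nM (final) substrate. Fluorescence read kinetically at 0 and 10 min.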
Pol eta inh-1 – DNA polymerase eta (human) inhibition; 390,000 tested, 1.2% active; recombinant Pol eta, fluorescent DNA replication assay; AID 588591; Q9Y253; Potency, µM (highest dose often 114 µM), most hits filed as inhibitors
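Fluorescent replication assay: 50 nM final substrate added after a 15 min room-temperature compound preincubation with 10 nM enzyme. Signal taken at 0 min and again at 10 min.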
TbPGK inh – validation of Trypanosoma brucei phosphoglycerate kinase inhibitors | 500 tested, 79% active | Potency, µM (top dose mostly 57.5 µM), actives largely listed as inhibitors | TbPGK coupled GAPDH assay, Kinase-Glo luminescence | shares compounds with Pol kappa inh-1; further: nearly all actives have a fitted effect of over 65% in size
POLI cherry-pick – Inhibitors of human DNA polymerase iota, confirmation; shares compounds with Pol kappa inh-1; Pol iota primer extension, TAMRA/BHQ fluorescence; Potency, µM, most hits filed as inhibitors; 1,500 tested, 77% active
GALK inh confirm – galactokinase (human) inhibition, confirmation. purified GALK, Kinase-Glo ATP depletion luminescence. 150 tested, 70% active. shares compounds with Pol eta inh-1. Potency, µM (titrated, usually from 115 µM), most hits filed as inhibitors. AID 2015
GALK redox cs – generates H2O2 by redox cycling, flagging GALK artifacts; Potency, µM (top dose mostly 115 µM), hits mostly inhibitors; shares compounds with Pol eta inh-1; Phenol red-HRP H2O2 redox cycling, absorbance 600 nm; AID 2035; 150 tested, 40% active
HEK293 viability – counter-screen for GALK inhibitors: HEK293 cell cytotoxicity. HEK-293 viability, ATP luminescence (CellTiter-Glo), 24/48 h. shares compounds with Pol eta inh-1. 170 tested, 10% active. Potency, µM (doses to about 46.1 µM), hits mostly inhibitors
Pol kappa inh-2 – Pol kappa (human) inhibition, cherry-pick confirmation | AID 720501 | shares compounds with Pol eta inh-1 | 920 tested, 76% active | Potency, µM, usual class: inhibitors | purified Pol-kappa, fluorescent strand-displacement substrate
Pol eta inh-2 – Pol eta (human) inhibition, cherry-pick confirmation. shares compounds with Pol eta inh-1. Pol eta primer extension, TAMRA/BHQ fluorescence, 10 min. Potency, µM, hits mostly inhibitors. 2,600 tested, 64% active. AID 720502
WRN helicase inh-2 – confirmation of human WRN helicase inhibitors; shares compounds with WRN helicase inh-1; 610 tested, 63% active; WRN helicase DNA unwinding, fluorescence kinetic; Potency, µM (highest dose often 57.1 µM), most hits filed as inhibitors; AID 720497; further: nearly all actives have a fitted effect of over 65% in size
TO DNA binding – DNA binding via thiazole orange displacement. shares compounds with WRN helicase inh-1. 610 tested, 10% active. Potency, µM (highest dose often 57.1 µM), usual class: inhibitors. thiazole orange DNA binding displacement, fluorescence. AID 720499;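 further: drop in dye fluorescence marks compound binding to DNA; nearly all actives have a fitted effect of over 60% in size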
BLM helicase inh – blocks human BLM helicase in WRN counterscreen | Recombinant BLM helicase DNA unwinding, red fluorescence | AID 720503 | 610 tested, 60% active | shares compounds with WRN helicase inh-1 | Potency, µM (titrated, usually from 57.1 µM), usual class: inhibitors; further: nearly all actives have a fitted effect of over 60% in size
Hits are given with their value; n = inactive; u = inconclusive; x = no result given; [ ] = remark or other dose. The list is not random: actives were taken first. Their share in the collection is about 2.3%. The call rests on the fitted dose curve; in most records, active means well fitted curve in the direction sought with a large enough effect; inconclusive means small, poorly fitted or top-dose-only effect, or another doubt; inactive means no such curve, though single readings can be large; an effect the other way counts as inactive or inconclusive.

SMILES	WRN helicase inh-1	Pol beta inh	Pol iota inh	Pol kappa inh-1	Pol eta inh-1	POLI cherry-pick	Pol kappa inh-2	Pol eta inh-2	WRN helicase inh-2	TO DNA binding	BLM helicase inh	others
O=C(O)c1ccccc1NS(=O)(=O)c1ccc(NN=Cc2ccccc2F)c([N+](=O)[O-])c1	79.4µM	x	56.2µM	u	28.2µM	u	x	60.1	24.1µM	u	21.5µM
CN(C)c1ccc2nc3c(=O)[nH]c(=O)nc-3n(CC(O)C(O)C(O)CO)c2c1 (centres undefined)	3µM	25µM	28µM	u	u	24	u	38	22µM	n	22µM
O=C1C=C(NCCc2cc(Br)c(O)c(Br)c2)C(=O)c2ncccc21	25µM	x	3.2µM	28µM	3.5µM	17	24	27	22µM	u	19µM
CCNc1ccc2noc3c2c1C(=O)c1ccccc1-3	4.23µM	20µM	28.2µM	25.1µM	u	75.2	67	75.7	3.04µM	n	7.64µM
O=C(O)c1ccc2c(c1)C(=O)/C(=C\c1ccco1)C2=O	25.1µM	2.24µM	6.31µM	8.91µM	3.55µM	29.9	2.67	8.49	u	21.5µM	n
Cc1cc(Cl)ccc1NC(=O)CCCn1nc(C)c2c(C)n(-c3ccccc3)nc2c1=O	x	n	n	n	n	x	x	x	x	x	x
CSC1SCC2C(=O)N(C)C(C(C)C)C(=O)OCC(NC(=O)c3cnc4ccccc4n3)C(=O)NC(C)C(=O)N(C)C1C(=O)N(C)C(C(C)C)C(=O)OCC(NC(=O)c1cnc3ccccc3n1)C(=O)NC(C)C(=O)N2C (centres undefined)	0.532µM	x	0.316µM	n	n	1.5	0.752	1.51	0.341µM	u	0.541µM
Cc1c(CC(=O)NCCc2ccccc2)c(=O)oc2c(C)c3occ(C(C)(C)C)c3cc12	x	n	n	n	n	x	x	x	x	x	x
O=C(O)COc1ccccc1/C=N/NC(=O)/C(=C\c1ccc2c(c1)OCO2)NC(=O)c1ccccc1	n[11.6 µM]	n	u	n	u	42.3	x	u	x	x	x
O=C(O)CN1C(=O)/C(=C/c2ccc(N3CCCCC3)o2)SC1=S	4.7µM	18µM	n	50µM	50µM	42	24	34	24µM	n	24µM
CCOc1cc(/C=C2\C(=O)NN(c3ccccc3)C2=O)cc([N+](=O)[O-])c1O	u	20µM	11.2µM	44.7µM	15.8µM	u	x	30.1	x	x	x
CN(C)c1ncc(C2=C(Cl)C(=O)C(N3CCCC3)=C(Cl)C2=O)s1	9.5µM	x	7.9µM	28µM	20µM	38	x	34	u	u	7.6µM
COc1ccc(C(=O)OCc2cc(=O)n3nc(-c4cccs4)sc3n2)cc1	x	u	u	n	u	x	x	u	x	x	x
O=C(CCCCCn1c(=O)c2sccc2n(Cc2ccc(Cl)cc2)c1=O)NCc1ccc2c(c1)OCO2	x	n	n	n	n	x	x	x	x	x	x
CCOC(=O)C1=C(CN2CCN(c3ccc(Cl)cc3)CC2)NC(=O)NC1c1ccc(OC)cc1 (centres undefined)	x	n	n	n	n	x	x	x	x	x	x
Cc1cccc2sc(NC(=O)C3CCN(S(=O)(=O)c4cc([N+](=O)[O-])ccc4Cl)CC3)nc12	u	u	25.1µM	79.4µM	11.2µM	u	x	75.7	u	u	7.64µM
CC(OC(=O)/C(C#N)=C/c1ccc(N(C)C)cc1)C(=O)N(C)Cc1ccccc1 (centres undefined)	45µM	n	89µM	u	50µM	27	x	24	24µM	n	22µM
COc1cc(C)ccc1OCCSc1nc2ccc(NC(C)=O)cc2s1	x	n	n	n	n	x	x	x	x	x	x
O=C(c1cccc(-n2cccc2)c1)N1CCN(S(=O)(=O)c2ccccc2)CC1	17.8µM	x	8.91µM	17.8µM	8.91µM	4.23	x	8.49	4.29µM	u	1.08µM
Nc1cccc(C(=O)OCC(=O)Nc2cccc3c2C(=O)c2ccccc2C3=O)c1	n	n	n	n	u	x	x	x	x	x	x
CCc1ccccc1NC(=O)CN1CCCN(Cc2cc(C)ccc2C)S1(=O)=O	x	n	n	n	n	x	x	x	x	x	x
COc1ccc(C(=O)c2cn(CC(=O)Nc3ccc4c(c3)OCCO4)c3ccc(OC)cc3c2=O)cc1	x	8.91µM	14.1µM	u	u	7.52	5.97	u	12.1µM	7.64µM	7.64µM
COc1ccc(NC(=O)/C(C#N)=C\c2ccc(OCc3ccc(C(=O)O)cc3)c(OC)c2)cc1	35.5µM	n	31.6µM	n	u	u	x	u	n	u	u
N#CC1=C2SCN(c3ccccc3)CN2C(=O)CC1c1cccs1 (centres undefined)	n	u	n	n	n	x	x	x	x	x	x
O=C(CCCN1C(=O)/C(=C/c2ccco2)SC1=S)Nc1cccc(C(=O)O)c1	35µM	3.2µM	14µM	22µM	20µM	24	x	15	19µM	n	19µM
SMILES	WRN helicase inh-1	Pol beta inh	Pol iota inh	Pol kappa inh-1	Pol eta inh-1	POLI cherry-pick	Pol kappa inh-2	Pol eta inh-2	WRN helicase inh-2	TO DNA binding	BLM helicase inh	others
Cc1ccc2c(c1)N(CC(=O)Nc1c(C)cccc1C)C(=O)c1cccnc1O2	n	n	n	n	n	x	x	x	x	x	x
Cc1nc(Nc2nc3ccccc3o2)nc2c1CCCC2	x	x	x	x	x	x	x	x	x	x	x	HEK293 viability=n
Cc1nc(NS(=O)(=O)c2ccc(Cl)s2)c2c3c(sc2n1)CCCC3	n	n	n	n	n	x	x	x	x	x	x	GALK inh confirm=u;GALK redox cs=n;HEK293 viability=n
Cc1ccc(S(=O)(=O)N2CCN(c3nc(Nc4ccccc4O)nc4ccccc34)CC2)cc1	x	x	n	n	x	x	x	x	x	x	x
COC(=O)C1CCN(C(=O)c2cc(-c3ccco3)nc3ccccc23)CC1	50.1µM	x	u	22.4µM	8.91µM	8.44	9.47	15.1	x	x	x	TbPGK inh=13µM
COc1ccc(OC)c(NC(=O)COC(=O)CCc2nc3ccccc3c(=O)[nH]2)c1	u	x	n	n	n	x	x	x	u	n	u
